About 83,000 compounds went through this panel and 20% of them were active in at least one assay; those are over-represented in the sample as a whole.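 The endpoint reported here, percent growth, reads 100 for growth as untreated, 0 for no net growth and -100 for all cells dead.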 A number with no mark means an inactive call. Active and inactive are the calls of the source. How the source made its calls: active means growth percent below 10; inactive means the rest.

The test system of the test is NCI-H226 lung. The test can be described thus: NCI-60 one-dose screen, 48 h (100 = growth as untreated, 0 = no growth, -100 = all killed). Particulars: 10 µM.
Turning to `O=C1Cc2cc(CCN3CCN(c4nsc5ccccc45)CC3)c(Cl)cc2N1`, the growth was 99.5%.

For the molecule `Nc1ccccc1NC(=O)c1ccc(CCCC(=O)Nc2ccc(C3CC3N)cc2)cc1` (stereo not given), the growth is 27.5%.

For the molecule `CC(C)Cc1ccc([C@H](C)C(=O)O)cc1`, the growth was 112%.

`COc1cc2c3c(n(C4CCN(C)CC4)c(=O)c2cc1OC)-c1cc2c(cc1C3=O)OCO2`: the growth is 60.8%.

With `CN(C)c1nc(N)c2nccnc2n1`, the growth is 105%.

`COc1ccc(CCN2CCC(Nc3nc4ccccc4n3Cc3ccc(F)cc3)CC2)cc1`: the growth is 60%.

On to `CNC(=O)c1c(I)c(NC(C)=O)c(I)c(C(=O)O)c1I`, for which the growth was 98.8%.

Regarding `C[C@H]1[C@H](OC(=O)CCC(=O)O)O[C@@H]2O[C@]3(C)CC[C@H]4[C@H](C)CC[C@@H]1[C@@]24OO3`, the growth is 59.5%.

Turning to `Nc1cc(-c2ccncc2)c[nH]c1=O`, the growth is 103%.

As for `COc1ccc2c(c1)C(CC(=O)NN)CCC2` (stereo not given), the growth was 101%.

Consider `CCCCc1oc2ccccc2c1C(=O)c1cc(I)c(OCCN(CC)CC)c(I)c1`, for which the growth is -36% (active).

Turning to `Clc1ccc2c(c1)C(N1CCNCC1)=Nc1ccccc1O2`, the growth was 83.3%.

As to `COc1ccc(Cc2cnc(N)nc2N)cc1OC`, the growth is 99.1%.

On to `COc1ccc(C(=O)CSc2nc(-c3cc(OC)ccc3OC)cc(-c3ccc(OC)cc3)c2C#N)cc1`, for which the growth is 88.4%.

On to `Nc1ccc(-c2cccs2)cc1NC(=O)c1ccc(CCCC(=O)Nc2ccc(C3CC3N)cc2)cc1` (stereo not given), for which the growth was 108%.

For the molecule `CCCCCOC(=O)Nc1nc(=O)n(C2O[C@H](C)[C@@H](O)[C@H]2O)cc1F` (stereo not given in full), the growth was 97.7%.

For `C[C@@H](O)[C@H]1C(=O)N2C(C(=O)O)=C(SCCN=CN)C[C@H]12`, the growth was -34.7% (active).

Turning to `CCCCC(CC)CN=C(N)NC(N)=NCCCCCCN=C(N)NC(N)=NCC(CC)CCCC` (stereo not given), the growth was -63.1% (active).

For the molecule `CO[C@H]1CC(O[C@@H]2/C(C)=C/C[C@@H]3C[C@@H](C[C@]4(C=C[C@H](C)[C@@H](C5CCCCC5)O4)O3)OC(=O)[C@@H]3C=C(C)[C@@H](O)[C@H]4OC/C(=C\C=C\[C@@H]2C)[C@]43O)O[C@@H](C)C1O[C@H]1C[C@H](OC)[C@@H](O)[C@H](C)O1` (stereo not given in full), the growth is -85.8% (active).

As to `CC1/C=C/C=C/C=C/C=C/C=C/C=C/C=C/C(O[C@@H]2O[C@H](C)[C@H](O)[C@@H](O)[C@@H]2N)CC(O)C(C(=O)O)C(O)CC(=O)CC(O)CC(O)CC(O)CC(=O)CCCC(=O)CC(=O)OC1C(C)CC(C)C(O)CC(=O)c1ccc(N)cc1` (stereo not given in full), the growth is -93% (active).

Regarding `S=C1N(c2ccccc2)CN(C2CCCCC2)CN1c1ccccc1`, the growth was 98.7%.

With `C#C[C@]1(O)CCC2C3CCc4cc(OC5CCCC5)ccc4C3CC[C@@]21C` (stereo not given in full), the growth was 91.6%.

As for `CC(=O)[C@@]12O[C@](C)(c3ccccc3)O[C@@H]1CC1C3CCC4=CC(=O)CC[C@]4(C)C3CC[C@@]12C` (stereo not given in full), the growth was 78.5%.

For `COc1ccc2nc3cc(Cl)ccc3c(Nc3cc(CN4CCCC4)c(O)c(CN4CCCC4)c3)c2n1`, the growth is -32.1% (active).

Consider `CCc1cc(Cl)c(OC)c(C(=O)NCC2CCCN2CC)c1O` (stereo not given), for which the growth is 94.7%.

In the case of `CCOC(=O)c1sc2ncnc(Nc3ccc(NC(=O)Nc4ccc(Cl)cc4)cc3)c2c1C`, the growth was 87.3%.

For `Cc1cc(C(C#N)c2ccc(Cl)cc2)c(Cl)cc1NC(=O)c1cc(I)cc(I)c1O` (stereo not given), the growth was 45.4%.

As for `COc1cc2c3c(n([C@@H]4CCOC4)c(=O)c2cc1OC)-c1cc2c(cc1C3=O)OCO2`, the growth was 24.2%.

Turning to `C[N+]1(CCCCC[N+]2(C)CCCC2)CCCC1`, the growth was 83.8%.

Regarding `C=C(NC(=O)C(=C)NC(=O)c1csc(C2=NC3c4csc(n4)C4NC(=O)c5csc(n5)C(C(C)(O)C(C)O)NC(=O)C5CSC(=N5)C(=CC)NC(=O)C(C(C)O)NC(=O)c5csc(n5)C3(CC2)NC(=O)C(C)NC(=O)C(=C)NC(=O)C(C)NC(=O)C(C(C)CC)NC2C=Cc3c(C(C)O)cc(nc3C2O)C(=O)OC4C)n1)C(N)=O` (stereo not given), the growth was -59.6% (active).

For `Nc1nc(Cl)nc2c1ncn2C1O[C@H](CO)[C@@H](O)[C@@H]1F` (stereo not given in full), the growth was 2.75% (active).

With `CN1CCN(c2cc3c(cc2F)c(=O)c(C(=O)O)cn3-c2ccc(F)cc2)CC1`, the growth was 100%.

On to `CCC1NC(=O)c2cc(S(N)(=O)=O)c(Cl)cc2N1` (stereo not given), for which the growth is 102%.

Consider `CC(=O)O[C@@]12CO[C@@H]1C[C@H](O)[C@@]1(C)C(=O)[C@H](O)C3=C(C)[C@@H](OC(=O)[C@H](O)[C@@H](NC(=O)OC(C)(C)C)c4ccccc4)C[C@@](O)([C@@H](OC(=O)c4ccccc4)C12)C3(C)C` (stereo not given in full), for which the growth is 61.5%.

As to `CCCc1nc(C(C)(C)O)c(C(=O)O)n1Cc1ccc(-c2ccccc2-c2nn[nH]n2)cc1`, the growth was 103%.

In the case of `Cc1cc(CC(C)CC(C)(C)C)n(O)c(=O)c1` (stereo not given) (tested in a mixture with another compound), the growth was 14.1%.

Turning to `CN1CCN(C2=Nc3ccccc3Oc3ccc(Cl)cc32)CC1`, the growth was 111%.

For the molecule `Cc1nc2n(c(=O)c1CCN1CCC(c3noc4cc(F)ccc34)CC1)CCC[C@@H]2O`, the growth was 99.6%.

Take `COc1cc2cc(Oc3ccc(NC(=O)c4cccc(C(F)(F)F)c4)cc3)c(C)nc2cc1OC`: the growth is 48.1%.

As to `CCOC(=O)c1sc2ncnc(Nc3ccc4c(cnn4C(=O)Nc4ccccc4)c3)c2c1C`, the growth is 109%.

The record behind these values is PubChem BioAssay (NCI).
